# High-throughput results from PubChem BioAssay.
# Sampled rows, rich in hits. Any-hit rate of the full collection: about 2.8%.
# Wnt act: activators of Wnt/beta-catenin signaling | Wnt/beta-catenin reporter cell assay, activator, plate reader | activation, % at 9.35 µM | hit rate 1.2% among 300,000 | AID 743398; in the data active = activation above about 30%, passing the limit was not always enough; inconclusive = no clear call, values can overlap the other calls;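 also: 0% = neutral control wells and 100% = positive control wells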
# MITF act: MITF TRPM1 promoter activation in melanoma cells; SK-MEL-5 TRPM1-promoter luciferase, 24 h; % of positive control, neutral wells = 0; hit rate 0.75% among 300,000; activation, % at 12.5 µM;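 active = mean activation of at least 80% with every replicate also reaching 80%; inconclusive = mean reaches 80% but some replicate falls short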;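 also: 0% = neutral control wells and 100% = parthenolide positive control wells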
# esBAF inh: blocks esBAF chromatin remodeling in mouse ES cells. Bmi1-luciferase knock-in reporter, 24 h; 100% = twice the neutral-well signal. reporter increase, % at 12.5 µM. hit rate 2% among 350,000. AID 602393; in the data active = activation above about 40%; inconclusive = no clear call, values can overlap the other calls;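 also: 0% = median of the plate's neutral control wells and 100% = double that signal; a rise in the Bmi1 reporter signal indicates esBAF inhibition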
# FXN GAA850 act: frataxin GAA850 promoter activation; HEK293 lucGAA850 FXN promoter luciferase reporter, 24 h; percent of 10 µM SAHA response; activation, % at 6 µM; hit rate 0.56% among 360,000; AID 540364;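 active = activation above the average of all compounds screened plus 3 SD, cutoff fixed separately per campaign, cut at about 7.5% in these data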;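 also: 0% = DMSO wells and 100% = 10 µM SAHA wells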
# * marks the source's active call; other numbers are inactive results; ? = inconclusive; / = not tested or not shown; ! = a repeat was not active.
SMILES,Wnt act,MITF act,esBAF inh,FXN GAA850 act
COC(=O)C1CCN(C(=O)c2sc3nc(-c4ccc(F)cc4)cn3c2C)CC1,/,/,14,1
C[C@H](CO)N1C[C@H](C)[C@@H](CN(C)Cc2ccncc2)Oc2cc(C3=CCCCC3)ccc2S1(=O)=O,/,/,-6,/
O=C(Nc1ccccc1)c1cc2ccccc2o1,35*,-8,-8,5
O=C(Nc1ccc(Br)cn1)c1ccc2ccccc2c1,17,/,56*,1
CC1=NN(C(N)=S)C(=O)C1N=Nc1cccc(C)c1 (stereo unspecified),25,50,67*,2
CCCCNC(=O)C1CCN(Cc2ccc(OCc3ccccc3)cc2)CC1,/,77,51*,2
COc1ccc(C2NC(=S)N3C(c4ccc(OC)cc4)NC(=S)N23)cc1 (stereo unspecified),/,11,39,-3
CC(C)c1cn(CC[C@H]2CC[C@@H](NC(=O)C3CC3)[C@H](CO)O2)nn1,/,/,3,/
C=CCSC1=NNC(c2ccc(C(C)(C)C)cc2)=NN1,12,66,63*,2
COc1ccc(NC(=O)Cc2csc(NC(=O)Nc3ccccc3OC)n2)cc1,-2,/,-3,-2
C[C@H](CO)N1C[C@H](C)[C@H](CN(C)Cc2ccc(Oc3ccccc3)cc2)Oc2ccc(NS(=O)(=O)c3cn(C)cn3)cc2C1=O,/,/,4,/
COc1cc(NC(=O)c2ccc(N)nc2)cc(C(=O)Nc2cccc(C(F)(F)F)c2)c1,-2,35,45*!,0
O=c1c2ccccc2oc2cc(NCCCN3CCOCC3)ccc12,44*,106*,43*,5
COc1cc(Cl)ccc1OCc1cc(C(=O)N(C)CCc2cnn(C)c2)no1,26,74,88*,5
CCCNC(=O)c1cc(Cl)c(NC(=O)C2=C(C)OCCS2)cc1OC,3,31,8,5
O=C(C[C@H]1CC[C@@H]2[C@H](COC[C@H](O)CN2C(=O)Nc2ccc(F)cc2)O1)NC1Cc2ccccc2C1,/,/,1,/
N#C/C(=C\c1ccc(Sc2ccccc2)o1)c1nc2ccccc2[nH]1,-3,121*,/,5
CCOc1ccccc1N1Cc2cc(C)c(C)cc2C1,4,/,46*,0
COc1ccc(-c2nc(-c3ccc(Br)o3)no2)cc1OC,21,74,18,2
COc1cccc(C(=O)Nc2ccc3c(c2)OC[C@@H](C)N(C(=O)C2CCCC2)C[C@H](C)[C@@H](OC)CN(C)C3=O)c1,/,/,5,/
c1ccc(-c2noc(COc3ccc4c(c3)OCO4)n2)cc1,/,97*,63*,4
O=C(Nc1cccnc1)c1cc(-c2ccc(Cl)cc2)on1,41*,129*,15,-1
N/C(Cc1cccs1)=N\OC(=O)COc1ccc(Cl)cc1Cl,/,?,71*,1
CC(C)NC(=O)N[C@@H]1CC[C@@H](CCNC(=O)C2CCC2)O[C@@H]1CO,/,/,2,/
COC(=O)CCN(C(=O)c1cccc([N+](=O)[O-])c1)c1ccccn1,-1,-2,/,2
SMILES,Wnt act,MITF act,esBAF inh,FXN GAA850 act
CCOc1c(OC(C)=O)ccc(/C=C/c2ccc3cccc(OC(C)=O)c3n2)c1[N+](=O)[O-],19,57,66*,4
Cc1ccc(NC(=O)C(=O)NC2CCCCC2)cc1,/,?,24,3
Cc1ccc(NC(=O)NC2CCCCCCC2)cc1,35*,64,/,4
CC(C)NC(=O)Nc1cccc2c1O[C@H](CN(C)C(=O)Nc1cccc3ccccc13)[C@@H](C)CN([C@H](C)CO)C2=O,/,/,-4,/
COc1ccc(NC(=O)c2ccc(-c3ccc(C(C)=O)cc3)o2)cn1,10,35,45*,1
CC(C)CC(=O)Nc1ccc2oc(-c3cccnc3)nc2c1,/,55,50*,3
N#C[C@@H]1[C@H](c2ccc(-c3ccccc3F)cc2)[C@@H](CO)N1C(=O)Cc1ccccc1,/,/,3,/
CCCCC[C@H](O)/C=C/C1C(=O)C=C[C@H]1C/C=C\CCCC(=O)OC (stereo partly specified),-2,-64,0,8.2*
O=C(C[C@@H]1C[C@H]2c3cc(NC(=O)c4ccc5c(c4)OCO5)ccc3O[C@H]2[C@@H](CO)O1)NCc1cccc(F)c1,/,/,5,/
Clc1ccc(N=C2SCCS2)cc1,3,55,/,1
O=C(C[C@@H]1CC[C@H](NC(=O)Nc2ccccc2F)[C@@H](CO)O1)NCc1ccc(Cl)cc1,/,/,-4,/
CC(C)NC(=O)COc1ccccc1C#N,-1,-4,/,2
COC(=O)C(C)N1C(=O)S/C(=C/c2cc(C)n(-c3ccccn3)c2C)C1=O (stereo unspecified),57*,20,-9,4
Cc1ccnc(NC(=O)Nc2ccc(Br)cc2Cl)c1,39*,17,/,5
Cn1c(C(=O)NCC2CCCO2)cc2c(=O)[nH]c3ccccc3c21 (stereo unspecified),0,/,8,1
COc1ccc(-c2cc3nc(CCl)[nH]c(=O)c3s2)cc1,8,-11,-68,-4
O=C(NCCN1CCOCC1)c1cc(Cl)ccc1Cl,-2,/,-14,1
O=C(NC(=S)Nc1ccc(F)cc1)c1ccc2c(c1)OCCO2,?,61,/,3
Cc1ccc(CN2CN(S(=O)(=O)c3cccs3)c3nc4ccccc4nc32)cc1,/,66,70*,1
CCCc1ccc(OCc2ccc(C(=O)O)o2)c(OC)c1,/,-8,11,3
Cc1nc2sc3c(c2c(=O)o1)CCC3,/,/,-4,0
O=C(COC(=O)c1ccccc1NC(=O)c1ccco1)NCCC1=CCCCC1,/,29,63*,2
CCC(=O)Nc1ccc2c(c1)C(=O)N(C)C[C@@H](OC)[C@H](C)CN(C(=O)CN1CCOCC1)[C@H](C)CO2,/,/,-2,/
O=C(CCc1ccccc1)Nc1ccc(NC(=O)c2ccco2)nc1,36*,?,36,2
CCN(CC)c1ccc(/C=N/NC(=O)Cc2cccs2)cc1,1,4,/,1
SMILES,Wnt act,MITF act,esBAF inh,FXN GAA850 act
C[C@@H]1CN([C@H](C)CO)C(=O)c2cc(NS(=O)(=O)c3ccc(Cl)cc3)ccc2O[C@H]1CN(C)Cc1ccncc1,/,/,-1,/
Cc1cc(C(=O)Nc2nc3ccc(S(C)(=O)=O)cc3s2)c(C)o1,13,58,53*,5
Fc1ccccc1C1CC(c2ccco2)=Nc2ccccc2S1 (stereo unspecified),35*,-8,11,6
CC(C)c1ccc(-c2csc(NC(=O)c3cccs3)c2C(=O)O)cc1,12,6,52*,-1
O=C1CCCC/C1=C\Nc1ccc(Cl)cn1,/,69,44*,5
C/C(=N\Nc1nncc2ccccc12)c1ccc(C(C)(C)C)cc1,/,/,49*,4
COc1ccc(OCc2cc(C(=O)N3CCOCC3)no2)c(Cl)c1,34*,?,37,2
CCN(C(=O)COC(=O)CCS(=O)(=O)c1ccccc1)c1c(N)n(Cc2ccccc2)c(=O)[nH]c1=O,39*,/,1,0
CC1CCCC(C)N1CCCNC(=O)c1ccc2c(c1)NC(=O)c1ccccc1S2 (stereo unspecified),0,7,-7,6
C/C(=C\C(=O)c1ccc(C)cc1)Nc1cccc(O)c1,/,66,72*,0
O=C(COC(=O)c1ccccc1Cl)NCc1cccs1,-1,/,2,-2
O=C(C[C@@H]1C[C@@H]2c3cc(NC(=O)Nc4ccccc4)ccc3O[C@@H]2[C@@H](CO)O1)NCCN1CCCCC1,/,/,-2,/
CCCCn1cnc2sc(-c3ccccc3)cc2c1=O,/,91*,/,3
O=C(C[C@H]1C[C@@H]2c3cc(NS(=O)(=O)c4ccc(F)cc4)ccc3O[C@@H]2[C@H](CO)O1)NCC1CC1,/,/,2,/
